The values that follow come from ChEMBL document CHEMBL2218924, “A broad activity screen in support of a chemogenomic map for kinase signalling research and drug discovery” (Biochem J, 2013).

Assay [1] deals with T1, Ephrin type-A receptor 3 (Homo sapiens) (UniProt P29320).
T1 sequence (whole entry): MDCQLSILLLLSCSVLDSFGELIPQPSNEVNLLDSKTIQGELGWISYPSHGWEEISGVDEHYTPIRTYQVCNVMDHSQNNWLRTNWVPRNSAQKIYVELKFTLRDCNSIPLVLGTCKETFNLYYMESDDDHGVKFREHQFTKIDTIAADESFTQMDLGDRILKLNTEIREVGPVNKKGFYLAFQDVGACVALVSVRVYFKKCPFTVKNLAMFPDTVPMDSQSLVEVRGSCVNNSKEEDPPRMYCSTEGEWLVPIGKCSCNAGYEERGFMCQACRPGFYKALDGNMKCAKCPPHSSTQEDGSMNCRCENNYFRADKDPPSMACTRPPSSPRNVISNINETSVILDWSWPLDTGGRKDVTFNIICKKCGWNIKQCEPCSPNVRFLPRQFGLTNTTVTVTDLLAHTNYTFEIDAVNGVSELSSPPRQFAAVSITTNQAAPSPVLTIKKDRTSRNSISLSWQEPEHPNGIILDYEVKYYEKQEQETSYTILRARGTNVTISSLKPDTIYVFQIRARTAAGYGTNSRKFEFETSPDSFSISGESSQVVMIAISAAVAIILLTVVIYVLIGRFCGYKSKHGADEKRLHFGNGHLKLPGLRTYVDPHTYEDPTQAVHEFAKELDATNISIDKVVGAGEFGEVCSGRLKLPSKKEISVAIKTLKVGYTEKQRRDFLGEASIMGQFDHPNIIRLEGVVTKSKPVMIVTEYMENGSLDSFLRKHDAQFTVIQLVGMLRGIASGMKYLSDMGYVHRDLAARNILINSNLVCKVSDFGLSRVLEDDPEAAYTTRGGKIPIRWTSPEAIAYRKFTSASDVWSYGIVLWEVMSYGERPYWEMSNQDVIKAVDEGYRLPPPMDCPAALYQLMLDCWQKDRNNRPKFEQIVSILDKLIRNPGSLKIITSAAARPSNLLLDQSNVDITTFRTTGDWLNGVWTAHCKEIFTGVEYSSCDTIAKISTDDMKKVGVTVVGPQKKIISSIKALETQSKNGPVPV
The conditions noted are these: at 10 µM.

For assay [2], the target named is Ephrin type-A receptor 4 (Homo sapiens) (UniProt P54764). The conditions noted are these: at 1 µM.
Assay [3] shares this target. The conditions noted are these: at 10 µM.
The target in assay [4] is Ephrin type-A receptor 5 (Homo sapiens) (UniProt P54756). The conditions noted are these: at 1 µM.
For assay [5] the target is unchanged. The following applies: at 10 µM.
For assay [6], the target named is Ephrin type-A receptor 7 (Homo sapiens) (UniProt Q15375). The conditions noted are these: at 1 µM.
Assay [7] shares this target. The following applies: at 10 µM.
Assay [8] deals with T2, Ephrin type-A receptor 8 (Homo sapiens) (UniProt P29322).
T2 sequence (whole entry): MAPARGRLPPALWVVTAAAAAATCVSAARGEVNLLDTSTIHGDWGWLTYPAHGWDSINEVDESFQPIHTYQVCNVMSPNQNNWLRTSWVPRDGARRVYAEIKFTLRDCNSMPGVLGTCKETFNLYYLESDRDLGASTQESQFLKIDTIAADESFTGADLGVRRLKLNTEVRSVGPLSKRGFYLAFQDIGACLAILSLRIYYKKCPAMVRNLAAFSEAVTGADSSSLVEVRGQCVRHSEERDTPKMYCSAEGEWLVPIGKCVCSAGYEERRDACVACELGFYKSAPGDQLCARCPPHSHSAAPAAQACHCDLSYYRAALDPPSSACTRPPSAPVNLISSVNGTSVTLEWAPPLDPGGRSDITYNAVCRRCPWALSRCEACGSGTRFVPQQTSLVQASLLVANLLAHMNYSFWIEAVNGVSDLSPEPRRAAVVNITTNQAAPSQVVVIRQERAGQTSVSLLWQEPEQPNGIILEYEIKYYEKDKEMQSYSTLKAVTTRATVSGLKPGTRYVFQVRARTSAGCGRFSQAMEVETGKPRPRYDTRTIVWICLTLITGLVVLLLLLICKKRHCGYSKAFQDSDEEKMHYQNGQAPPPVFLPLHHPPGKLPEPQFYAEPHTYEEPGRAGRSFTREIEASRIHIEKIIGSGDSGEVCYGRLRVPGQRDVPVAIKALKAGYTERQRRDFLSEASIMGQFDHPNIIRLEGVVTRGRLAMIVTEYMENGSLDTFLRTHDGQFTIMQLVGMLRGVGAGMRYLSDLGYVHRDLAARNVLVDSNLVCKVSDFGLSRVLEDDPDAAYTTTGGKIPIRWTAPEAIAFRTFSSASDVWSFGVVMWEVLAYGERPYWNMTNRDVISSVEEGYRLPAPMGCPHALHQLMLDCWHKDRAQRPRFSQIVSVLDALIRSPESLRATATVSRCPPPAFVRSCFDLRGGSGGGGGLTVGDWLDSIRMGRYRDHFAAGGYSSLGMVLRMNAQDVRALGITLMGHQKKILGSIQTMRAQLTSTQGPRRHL
The conditions noted are these: at 1 µM.

The target of assay [9] is T2, Ephrin type-A receptor 8 (Homo sapiens). The following applies: at 10 µM.
The target of assay [10] is T3, Ephrin type-B receptor 1 (Homo sapiens) (UniProt P54762).
T3 sequence (whole entry): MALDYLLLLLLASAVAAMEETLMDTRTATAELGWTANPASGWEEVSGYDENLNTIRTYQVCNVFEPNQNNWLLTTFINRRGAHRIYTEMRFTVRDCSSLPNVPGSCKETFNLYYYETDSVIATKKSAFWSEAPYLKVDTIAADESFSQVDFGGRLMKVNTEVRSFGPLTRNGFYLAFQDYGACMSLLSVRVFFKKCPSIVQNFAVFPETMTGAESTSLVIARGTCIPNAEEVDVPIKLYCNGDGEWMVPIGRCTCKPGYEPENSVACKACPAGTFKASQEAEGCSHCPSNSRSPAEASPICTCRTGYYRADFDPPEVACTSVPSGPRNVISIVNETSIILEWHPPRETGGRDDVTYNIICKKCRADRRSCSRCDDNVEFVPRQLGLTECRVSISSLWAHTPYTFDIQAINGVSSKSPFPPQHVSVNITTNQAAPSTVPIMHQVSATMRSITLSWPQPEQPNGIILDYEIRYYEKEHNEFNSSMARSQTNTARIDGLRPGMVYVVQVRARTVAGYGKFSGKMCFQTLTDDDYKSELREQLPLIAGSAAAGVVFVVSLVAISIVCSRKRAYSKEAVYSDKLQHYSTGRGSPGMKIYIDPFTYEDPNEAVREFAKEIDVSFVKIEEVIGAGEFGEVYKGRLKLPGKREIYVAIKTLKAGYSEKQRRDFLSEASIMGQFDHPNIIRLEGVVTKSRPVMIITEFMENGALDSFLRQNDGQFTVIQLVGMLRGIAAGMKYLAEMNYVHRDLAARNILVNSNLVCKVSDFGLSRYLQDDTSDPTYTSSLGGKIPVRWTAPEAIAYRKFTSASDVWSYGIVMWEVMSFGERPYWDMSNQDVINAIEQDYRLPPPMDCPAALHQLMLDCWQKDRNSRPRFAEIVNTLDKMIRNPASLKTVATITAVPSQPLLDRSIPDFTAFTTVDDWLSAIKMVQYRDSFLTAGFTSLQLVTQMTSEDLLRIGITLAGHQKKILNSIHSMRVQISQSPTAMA
The conditions noted are these: at 1 µM.

Sequence of Ephrin type-A receptor 5 (Homo sapiens) (P54756 whole entry): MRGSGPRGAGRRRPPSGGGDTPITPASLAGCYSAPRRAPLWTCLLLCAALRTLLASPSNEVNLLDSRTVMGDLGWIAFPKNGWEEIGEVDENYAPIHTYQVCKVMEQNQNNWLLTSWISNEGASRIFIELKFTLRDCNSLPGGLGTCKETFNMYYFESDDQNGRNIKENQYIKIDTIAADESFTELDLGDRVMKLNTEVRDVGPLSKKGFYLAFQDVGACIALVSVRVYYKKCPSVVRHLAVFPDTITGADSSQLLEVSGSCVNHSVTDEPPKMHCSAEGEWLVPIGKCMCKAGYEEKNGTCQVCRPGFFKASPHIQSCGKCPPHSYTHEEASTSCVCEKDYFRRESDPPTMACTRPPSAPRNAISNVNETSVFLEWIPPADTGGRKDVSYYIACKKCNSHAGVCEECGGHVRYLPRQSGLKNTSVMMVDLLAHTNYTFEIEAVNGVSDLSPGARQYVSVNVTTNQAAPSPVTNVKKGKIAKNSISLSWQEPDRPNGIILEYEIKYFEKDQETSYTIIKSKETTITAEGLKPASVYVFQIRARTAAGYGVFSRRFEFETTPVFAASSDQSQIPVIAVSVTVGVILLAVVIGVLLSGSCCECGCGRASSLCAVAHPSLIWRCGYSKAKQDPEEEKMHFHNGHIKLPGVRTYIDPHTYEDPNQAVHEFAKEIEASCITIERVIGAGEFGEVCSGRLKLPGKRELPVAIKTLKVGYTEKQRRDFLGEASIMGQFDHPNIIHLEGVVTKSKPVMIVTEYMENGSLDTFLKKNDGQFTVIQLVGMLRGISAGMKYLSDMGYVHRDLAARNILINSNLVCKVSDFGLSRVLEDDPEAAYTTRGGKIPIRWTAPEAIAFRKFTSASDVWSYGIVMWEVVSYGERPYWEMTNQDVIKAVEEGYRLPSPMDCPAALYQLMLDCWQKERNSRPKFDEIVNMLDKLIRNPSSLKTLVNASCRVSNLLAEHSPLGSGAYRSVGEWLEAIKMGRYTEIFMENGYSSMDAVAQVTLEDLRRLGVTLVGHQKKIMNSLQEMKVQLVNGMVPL
Sequence of Ephrin type-A receptor 4 (Homo sapiens) (P54764 whole entry): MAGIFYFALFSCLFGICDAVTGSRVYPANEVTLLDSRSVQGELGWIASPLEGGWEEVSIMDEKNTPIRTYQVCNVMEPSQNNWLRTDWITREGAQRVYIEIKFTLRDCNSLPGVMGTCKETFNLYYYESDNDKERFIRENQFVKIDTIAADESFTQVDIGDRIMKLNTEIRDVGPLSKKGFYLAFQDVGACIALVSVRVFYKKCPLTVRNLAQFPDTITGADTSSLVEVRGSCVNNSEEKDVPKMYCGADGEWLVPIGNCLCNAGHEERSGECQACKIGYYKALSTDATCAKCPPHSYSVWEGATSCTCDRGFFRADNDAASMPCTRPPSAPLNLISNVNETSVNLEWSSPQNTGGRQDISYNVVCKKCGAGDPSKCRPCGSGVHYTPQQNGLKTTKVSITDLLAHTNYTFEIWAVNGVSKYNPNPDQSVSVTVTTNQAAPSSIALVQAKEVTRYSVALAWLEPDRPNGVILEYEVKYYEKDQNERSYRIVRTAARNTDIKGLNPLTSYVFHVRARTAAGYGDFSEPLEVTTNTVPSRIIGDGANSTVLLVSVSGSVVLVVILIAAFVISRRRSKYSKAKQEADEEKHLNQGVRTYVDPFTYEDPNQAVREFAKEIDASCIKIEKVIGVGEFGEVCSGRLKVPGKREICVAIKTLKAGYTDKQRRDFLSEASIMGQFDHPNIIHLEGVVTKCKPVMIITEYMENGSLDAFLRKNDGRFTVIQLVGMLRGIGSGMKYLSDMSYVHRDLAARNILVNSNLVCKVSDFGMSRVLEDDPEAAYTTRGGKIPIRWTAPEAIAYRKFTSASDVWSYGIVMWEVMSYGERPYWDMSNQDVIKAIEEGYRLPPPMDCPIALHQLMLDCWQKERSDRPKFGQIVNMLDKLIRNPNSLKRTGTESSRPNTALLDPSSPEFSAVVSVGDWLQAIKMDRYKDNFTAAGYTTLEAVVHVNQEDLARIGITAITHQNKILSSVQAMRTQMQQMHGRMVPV
Sequence of Ephrin type-A receptor 7 (Homo sapiens) (Q15375 28-998 limits assumed): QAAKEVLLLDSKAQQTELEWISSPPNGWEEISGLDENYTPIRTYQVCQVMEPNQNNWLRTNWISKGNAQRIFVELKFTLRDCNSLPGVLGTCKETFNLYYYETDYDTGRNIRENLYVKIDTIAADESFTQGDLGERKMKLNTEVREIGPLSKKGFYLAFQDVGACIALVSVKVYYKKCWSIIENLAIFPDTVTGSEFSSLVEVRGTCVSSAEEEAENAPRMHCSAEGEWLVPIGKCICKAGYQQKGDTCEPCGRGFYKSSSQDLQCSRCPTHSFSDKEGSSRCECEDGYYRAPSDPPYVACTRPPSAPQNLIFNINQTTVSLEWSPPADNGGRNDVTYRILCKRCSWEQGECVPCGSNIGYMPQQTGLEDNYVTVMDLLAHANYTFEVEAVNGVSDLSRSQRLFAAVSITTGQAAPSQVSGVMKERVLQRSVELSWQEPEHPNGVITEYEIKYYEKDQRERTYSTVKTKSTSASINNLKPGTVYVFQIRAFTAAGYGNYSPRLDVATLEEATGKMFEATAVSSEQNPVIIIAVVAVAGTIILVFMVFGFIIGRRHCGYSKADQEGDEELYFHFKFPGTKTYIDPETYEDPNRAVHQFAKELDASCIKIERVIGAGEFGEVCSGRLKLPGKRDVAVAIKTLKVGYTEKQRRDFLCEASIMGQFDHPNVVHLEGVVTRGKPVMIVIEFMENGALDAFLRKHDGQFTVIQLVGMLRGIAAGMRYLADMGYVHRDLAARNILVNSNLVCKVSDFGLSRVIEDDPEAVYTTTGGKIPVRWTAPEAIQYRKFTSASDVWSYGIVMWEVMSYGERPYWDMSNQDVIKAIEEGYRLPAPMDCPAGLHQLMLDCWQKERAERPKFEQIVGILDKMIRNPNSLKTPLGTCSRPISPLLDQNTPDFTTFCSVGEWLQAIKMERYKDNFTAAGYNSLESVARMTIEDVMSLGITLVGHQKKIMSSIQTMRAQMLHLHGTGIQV

In general, residual activity refers to the activity still measured, relative to the control. As to `COc1cc2ncnc(Nc3ccc(O)c(Br)c3)c2cc1OC`, the residual activity in [1] was found to be 20%; in assay [2], 89%; in assay [3] it was 41%; in [4] it was 74%; in assay [5], 21%; in assay [6], 34%. Moreover, the residual activity amounted to 7% in assay [7], 70% in assay [8], 28% in [9] and 62% in assay [10].
